Experimental data published in ChEMBL document CHEMBL3988442, “University of Dundee, Small-Polar-MMV Screening Library” (2021).
For some of these results: Measured potencies and affinities stand elsewhere.

What was measured:
Design in all cases: scale not given: direction of the effect not stated beside the values
[1] = molecular target: Protein translocase subunit SecA (Escherichia coli (strain K12)) (UniProt P10408); test: Assay to Identify E. coli SecA ATPase Inhibitors; type: functional; settings: 30 µM
[2] = molecular target: T1, Ubiquitin-activating enzyme e1, putative (Leishmania donovani (strain BPK282A1)) (UniProt E9BSI1); test: Leishmania donovani Ubiquitin Activating Enzyme (LdE1); type: functional; settings: 30 µM
T1 sequence (whole entry): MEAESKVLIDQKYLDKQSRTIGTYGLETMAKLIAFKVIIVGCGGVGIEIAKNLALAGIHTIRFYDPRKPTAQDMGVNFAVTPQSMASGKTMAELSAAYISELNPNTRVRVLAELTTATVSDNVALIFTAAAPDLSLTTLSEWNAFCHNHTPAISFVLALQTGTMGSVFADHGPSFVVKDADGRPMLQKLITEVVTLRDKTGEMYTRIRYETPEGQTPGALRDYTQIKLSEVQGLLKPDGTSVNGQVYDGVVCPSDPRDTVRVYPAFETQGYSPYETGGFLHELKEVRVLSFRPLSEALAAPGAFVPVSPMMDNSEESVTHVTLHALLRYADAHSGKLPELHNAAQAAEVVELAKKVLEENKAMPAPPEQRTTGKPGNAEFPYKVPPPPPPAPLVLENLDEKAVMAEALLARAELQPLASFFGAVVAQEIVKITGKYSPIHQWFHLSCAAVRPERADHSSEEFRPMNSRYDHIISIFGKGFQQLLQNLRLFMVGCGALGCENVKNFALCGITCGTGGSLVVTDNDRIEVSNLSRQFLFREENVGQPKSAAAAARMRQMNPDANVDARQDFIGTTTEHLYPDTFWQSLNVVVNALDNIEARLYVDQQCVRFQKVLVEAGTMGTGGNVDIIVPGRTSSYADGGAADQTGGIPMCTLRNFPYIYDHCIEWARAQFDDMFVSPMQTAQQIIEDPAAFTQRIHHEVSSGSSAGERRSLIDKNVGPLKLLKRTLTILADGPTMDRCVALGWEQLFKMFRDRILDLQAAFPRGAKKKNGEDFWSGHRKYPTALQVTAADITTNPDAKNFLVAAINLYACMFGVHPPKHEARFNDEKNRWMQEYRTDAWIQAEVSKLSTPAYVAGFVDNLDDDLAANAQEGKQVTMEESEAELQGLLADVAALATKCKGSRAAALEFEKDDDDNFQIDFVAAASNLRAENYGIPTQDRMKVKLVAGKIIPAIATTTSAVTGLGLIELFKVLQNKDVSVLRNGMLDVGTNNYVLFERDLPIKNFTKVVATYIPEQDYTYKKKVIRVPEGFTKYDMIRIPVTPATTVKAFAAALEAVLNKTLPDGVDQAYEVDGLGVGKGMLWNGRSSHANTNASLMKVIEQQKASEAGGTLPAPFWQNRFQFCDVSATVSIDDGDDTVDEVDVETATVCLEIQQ

[3] = molecular target: AMP-activated protein kinase, AMPK (Homo sapiens) (UniProt P54646+O43741+P54619+Q9UGJ0+Q9Y478+Q13131+Q9UGI9); test: AMP-dependent Kinase enzyme assay. An in vitro enzyme assay that detects ADP turnover that is directly proportional to AMPK activity. This uses naive AMPK that is activated during the assay with MK-8722; type: functional; settings: 30 µM
[4] = molecular target: Sialic acid-binding Ig-like lectin 9 (Homo sapiens) (UniProt Q9Y336); test: Hs-Siglec9 ALPHAscreen SOP 20170721; settings: 10 µM
Trypanosoma cruzi = test: Trypanosoma cruzi phosphomannomutase and mannose-1-phosphate guanylyltransferase assay; type: functional; settings: 10 µM
[5] = molecular target: T2, Arginase-2, mitochondrial (Homo sapiens) (UniProt P78540); test: in vitro enzyme assay to detect the production of urea directly proportional to the activity of Arginase II; type: functional; settings: 33.3 µM; also: in the data most compounds retested in dose-response had high values
T2 sequence (whole entry): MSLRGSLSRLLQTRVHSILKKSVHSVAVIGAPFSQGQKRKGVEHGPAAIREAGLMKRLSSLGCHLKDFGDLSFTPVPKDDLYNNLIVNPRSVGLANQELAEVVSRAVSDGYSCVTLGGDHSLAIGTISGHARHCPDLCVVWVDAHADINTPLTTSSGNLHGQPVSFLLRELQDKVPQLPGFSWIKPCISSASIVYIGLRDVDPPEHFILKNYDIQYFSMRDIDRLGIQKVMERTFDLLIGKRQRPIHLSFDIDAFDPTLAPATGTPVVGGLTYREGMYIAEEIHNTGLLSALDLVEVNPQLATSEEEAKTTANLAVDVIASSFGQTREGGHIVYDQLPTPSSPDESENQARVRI

[6] = molecular target: T3, Proteasome subunit beta (Trypanosoma cruzi) (UniProt O96673); test: Trypanosoma cruzi proteasome chymotrypsin-like activity (TcProtChymo) assay.; also: in the data most compounds retested in dose-response had high values; type: functional; settings: 9.37 µM
T3 sequence (whole entry): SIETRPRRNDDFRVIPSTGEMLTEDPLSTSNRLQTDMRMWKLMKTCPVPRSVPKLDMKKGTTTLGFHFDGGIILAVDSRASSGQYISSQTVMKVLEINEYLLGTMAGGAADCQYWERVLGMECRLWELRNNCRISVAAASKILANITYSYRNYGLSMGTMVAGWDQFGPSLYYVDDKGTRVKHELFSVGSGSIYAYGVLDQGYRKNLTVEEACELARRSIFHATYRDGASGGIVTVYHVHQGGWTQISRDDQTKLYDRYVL

Homo sapiens = organism: Homo sapiens; test: To identify inhibition of the IFN signalling (Jak-Stat) pathway via expression of an eGFP reporter gene under the control of an IFN-stimulated response element (ISRE) containing MxA promoter.; type: functional; settings: 30 µM
[7] = molecular target: T4, Tyrosyl-tRNA synthetase, putative (Trypanosoma cruzi (strain CL Brener)) (UniProt Q4DSP6); test: Trypanosoma cruzi tyrosyl tRNA synthetase (TcYRS) _High Tyrosine SOP; type: functional; settings: 30 µM; also: in the data most compounds retested in dose-response had high values
T4 sequence (whole entry): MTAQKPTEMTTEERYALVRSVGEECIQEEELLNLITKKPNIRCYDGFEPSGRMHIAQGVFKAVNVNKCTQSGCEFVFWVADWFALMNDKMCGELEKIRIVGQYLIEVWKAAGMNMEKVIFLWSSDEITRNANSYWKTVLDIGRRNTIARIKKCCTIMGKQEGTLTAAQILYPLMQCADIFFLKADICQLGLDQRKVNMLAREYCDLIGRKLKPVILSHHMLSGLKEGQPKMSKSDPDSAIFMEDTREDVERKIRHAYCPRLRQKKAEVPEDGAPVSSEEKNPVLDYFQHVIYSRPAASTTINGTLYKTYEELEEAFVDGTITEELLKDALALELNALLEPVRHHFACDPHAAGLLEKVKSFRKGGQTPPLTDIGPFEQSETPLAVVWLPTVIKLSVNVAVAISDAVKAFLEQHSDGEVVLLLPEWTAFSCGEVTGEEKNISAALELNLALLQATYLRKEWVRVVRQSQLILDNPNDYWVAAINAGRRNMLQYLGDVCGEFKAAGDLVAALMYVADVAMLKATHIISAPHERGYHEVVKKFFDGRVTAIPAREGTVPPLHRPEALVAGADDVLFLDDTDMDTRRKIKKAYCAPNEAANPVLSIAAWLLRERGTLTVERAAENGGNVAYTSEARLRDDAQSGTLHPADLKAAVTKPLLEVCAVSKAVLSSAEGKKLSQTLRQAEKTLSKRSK

[8] = molecular target: T4, Tyrosyl-tRNA synthetase, putative (Trypanosoma cruzi (strain CL Brener)); test: Trypanosoma cruzi tyrosyl tRNA synthetase (TcYRS) SOP; type: functional; settings: 30 µM
[9] = molecular target: Chromo domain-containing protein 1 (Saccharomyces cerevisiae (strain ATCC 204508 / S288c) (Baker's yeast)) (UniProt P32657); test: ScCHD-1 Enzyme Inhibition Assay; type: functional; settings: 30 µM; also: in the data most compounds retested in dose-response had high values
Chromo domain-containing protein 1 (Saccharomyces cerevisiae (strain ATCC 204508 / S288c) (Baker's yeast)), sequence (P32657 whole entry, the tested form may be a part): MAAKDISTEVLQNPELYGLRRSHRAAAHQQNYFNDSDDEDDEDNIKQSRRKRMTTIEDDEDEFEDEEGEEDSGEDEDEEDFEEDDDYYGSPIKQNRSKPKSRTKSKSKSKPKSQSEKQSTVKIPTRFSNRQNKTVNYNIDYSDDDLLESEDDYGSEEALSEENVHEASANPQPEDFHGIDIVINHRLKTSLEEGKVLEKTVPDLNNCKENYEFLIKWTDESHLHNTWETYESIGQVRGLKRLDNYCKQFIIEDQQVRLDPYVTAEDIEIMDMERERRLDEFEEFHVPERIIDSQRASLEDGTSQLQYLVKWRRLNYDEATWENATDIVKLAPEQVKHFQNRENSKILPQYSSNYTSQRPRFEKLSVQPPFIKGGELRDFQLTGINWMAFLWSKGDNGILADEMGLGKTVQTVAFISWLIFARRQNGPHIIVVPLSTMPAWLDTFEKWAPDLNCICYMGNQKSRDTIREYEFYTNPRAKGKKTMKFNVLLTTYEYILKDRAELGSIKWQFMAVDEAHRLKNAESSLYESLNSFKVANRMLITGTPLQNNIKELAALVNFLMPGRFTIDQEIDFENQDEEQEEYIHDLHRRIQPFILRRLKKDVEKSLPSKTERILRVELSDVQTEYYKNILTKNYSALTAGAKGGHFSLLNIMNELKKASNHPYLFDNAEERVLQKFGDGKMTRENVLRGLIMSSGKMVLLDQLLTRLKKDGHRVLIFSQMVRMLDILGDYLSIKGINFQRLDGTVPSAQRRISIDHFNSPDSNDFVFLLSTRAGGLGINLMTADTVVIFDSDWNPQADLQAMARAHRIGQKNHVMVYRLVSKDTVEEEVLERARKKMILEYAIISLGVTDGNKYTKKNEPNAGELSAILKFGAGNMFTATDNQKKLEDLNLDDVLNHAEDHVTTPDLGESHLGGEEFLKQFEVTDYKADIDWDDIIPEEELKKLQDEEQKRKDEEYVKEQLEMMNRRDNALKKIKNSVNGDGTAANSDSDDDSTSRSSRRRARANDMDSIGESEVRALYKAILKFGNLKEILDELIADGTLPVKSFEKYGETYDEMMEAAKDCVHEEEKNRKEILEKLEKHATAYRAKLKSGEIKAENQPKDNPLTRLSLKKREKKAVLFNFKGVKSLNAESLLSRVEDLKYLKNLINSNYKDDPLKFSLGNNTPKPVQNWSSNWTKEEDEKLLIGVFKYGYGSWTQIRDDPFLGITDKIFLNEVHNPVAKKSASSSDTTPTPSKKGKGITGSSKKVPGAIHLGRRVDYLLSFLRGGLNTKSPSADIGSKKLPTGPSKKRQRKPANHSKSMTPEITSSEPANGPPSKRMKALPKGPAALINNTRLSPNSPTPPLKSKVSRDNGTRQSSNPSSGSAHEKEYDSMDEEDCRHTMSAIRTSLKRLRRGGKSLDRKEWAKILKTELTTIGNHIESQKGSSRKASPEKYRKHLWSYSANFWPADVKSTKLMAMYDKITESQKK

Protein translocase subunit SecA (Escherichia coli (strain K12)), sequence (P10408 whole entry): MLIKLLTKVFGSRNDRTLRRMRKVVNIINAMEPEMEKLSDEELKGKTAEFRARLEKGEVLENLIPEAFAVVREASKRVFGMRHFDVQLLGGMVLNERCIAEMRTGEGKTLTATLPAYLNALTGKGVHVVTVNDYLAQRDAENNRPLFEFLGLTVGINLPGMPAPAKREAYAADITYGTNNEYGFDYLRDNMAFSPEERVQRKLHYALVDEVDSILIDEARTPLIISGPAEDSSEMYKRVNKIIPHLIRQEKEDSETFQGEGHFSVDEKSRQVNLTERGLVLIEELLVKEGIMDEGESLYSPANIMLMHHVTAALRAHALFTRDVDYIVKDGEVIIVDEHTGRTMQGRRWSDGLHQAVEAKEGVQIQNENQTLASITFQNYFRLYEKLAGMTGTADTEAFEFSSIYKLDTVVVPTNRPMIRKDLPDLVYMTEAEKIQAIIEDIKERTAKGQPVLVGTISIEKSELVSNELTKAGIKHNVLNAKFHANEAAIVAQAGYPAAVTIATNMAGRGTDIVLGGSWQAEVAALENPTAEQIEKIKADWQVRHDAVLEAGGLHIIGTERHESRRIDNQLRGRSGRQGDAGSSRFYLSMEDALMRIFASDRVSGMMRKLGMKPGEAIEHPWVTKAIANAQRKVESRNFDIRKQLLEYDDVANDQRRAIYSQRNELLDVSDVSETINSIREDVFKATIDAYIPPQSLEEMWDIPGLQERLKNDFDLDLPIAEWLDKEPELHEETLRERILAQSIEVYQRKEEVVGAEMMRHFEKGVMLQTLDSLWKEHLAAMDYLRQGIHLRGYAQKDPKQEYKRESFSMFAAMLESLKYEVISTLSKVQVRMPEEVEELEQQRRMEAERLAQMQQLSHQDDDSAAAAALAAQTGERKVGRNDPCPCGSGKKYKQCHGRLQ
Sialic acid-binding Ig-like lectin 9 (Homo sapiens), sequence (Q9Y336 whole entry): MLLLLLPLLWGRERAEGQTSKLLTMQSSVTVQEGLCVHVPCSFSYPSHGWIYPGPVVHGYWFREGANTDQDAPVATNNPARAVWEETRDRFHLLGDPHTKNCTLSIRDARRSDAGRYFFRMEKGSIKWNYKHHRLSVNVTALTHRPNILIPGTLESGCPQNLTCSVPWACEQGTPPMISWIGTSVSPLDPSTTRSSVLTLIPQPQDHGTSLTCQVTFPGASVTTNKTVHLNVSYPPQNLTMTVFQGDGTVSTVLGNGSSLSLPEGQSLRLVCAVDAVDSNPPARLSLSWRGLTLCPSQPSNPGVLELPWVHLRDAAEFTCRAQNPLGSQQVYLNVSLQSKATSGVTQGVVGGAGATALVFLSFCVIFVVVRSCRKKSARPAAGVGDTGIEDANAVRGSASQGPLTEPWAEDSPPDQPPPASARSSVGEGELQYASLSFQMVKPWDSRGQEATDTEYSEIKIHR

SMILES	Percent Effect [1] [%]	Percent Effect [2] [%]	Percent Effect [3] [%]	Percent Effect [4] [%]	Percent Effect (Trypanosoma cruzi) [%]	Percent Effect [5] [%]	Percent Effect [6] [%]	Percent Effect (Homo sapiens) [%]	Percent Effect [7] [%]	Percent Effect [8] [%]	Percent Effect [9] [%]
O=C(COc1coc(CN2CCCCCC2)cc1=O)c1ccccc1	-5.87	-7.89	-1.88	-6.78	-3.6	-1.18	9.49	-1.04	3.19	0	72.3
CSCCC(CO)NC(=O)c1sc(-c2ccccc2Cl)nc1C (stereo not given)	-3.21	4	7.64	6.5	-5.89	-6.16	11.3	6.86	1.06	7.69	-4
CC1COCCN1Cc1nc(-c2cccs2)no1 (stereo not given)	-2.46	10.8	138	-4.28	-3.49	-2.4	11.5	13.2	4.43	13.6	-7.61
O=C(c1ccc[nH]1)N1CCCC2(CCN(c3ccsc3)C2=O)C1 (stereo not given)	-0.928	-2.6	11.3	3.88	-3.06	-5.81	1.57	4.99	-3.17	-3.85	-1.57
NC(=O)C1CCCN1Cc1cccc(NC(=O)c2ccsc2)c1 (stereo not given)	-3.24	13.3	0.719	13.7	3.6	10.4	20.2	11.8	10.4	18.5	-10.5
CCc1nccn1C1CCCN(C(=O)c2ccc(C(=O)NC)nc2)C1 (stereo not given)	1.89	-2.6	1.32	2.31	-2.81	4.63	1.86	18.1	1.94	0	-4.59
O=C(Cn1cnnn1)N1CCCCC1Cn1cccn1 (stereo not given)	-4.89	5.06	-3.21	-2.69	-6.52	-3.04	0.901	25.2	-3.45	-11.4	-5.05
CCN1CCC(NC(=O)CN2CCCCC2Cn2cc(C)cn2)CC1 (stereo not given)	3.6	21.5	4.67	-0.101	-4.21	-11.4	15.3	14.9	1.04	-22.8	-23.6
Cc1ccsc1CNc1cc(N2CCCC2CO)ncn1 (stereo not given)	-9.04	11.4	-19.2	6.66	1.33	-1.07	8.23	12.1	0	17.7	-31
Cc1cnn(CCNCc2cccnc2)c1	-3.48	-11.4	6.23	2.04	-2.36	1.5	8.92	16.9	2.08	7.59	-6.41
CCS(=O)(=O)c1ccc(N2CCC(NC(C)=O)CC2)cc1	-5.48	2.67	0.562	-0.234	-3.21	-1.04	14.8	24.6	2.73	8.64	-7.72
Cc1nc(-c2ccccc2)n(CC(=O)N(C(C)C)C(C)C)n1	-0.812	18.9	-12.1	5.09	3.68	-9.62	15.3	14.6	9.36	23.5	-8.42
NC(=O)C1CCCN(C(=O)c2cnc3c(cnn3C3CCCC3)c2)C1 (stereo not given)	-8.82	15.2	-8.15	18.9	12.8	-3.04	3.19	19.3	6.4	24.1	-11.1
COc1c(CNC2CCCc3ccccc32)c(C)nn1C (stereo not given)	-7.16	21.6	-16.2	24	4.79	2.23	12.4	7.25	2.15	13.6	-5.73
CC(C)(NCC(=O)NCC(F)(F)F)c1ccc2c(c1)OCCO2	-1.45	13.5	-7.25	1.31	-4.06	17.2	16	5.37	1.48	18.5	-4.3
CCCNC(=O)c1cc2c(nc1O)CCC(C)C2 (stereo not given)	-3.98	14.7	2.01	-2.15	5.5	-13.9	9.06	-2.51	6.35	10.3	-8.5
CN(C)[C@@H]1CCN(c2ncccn2)[C@H]1Cc1ccncc1	-4.35	2.6	-0.281	0.217	5.01	1.38	2.5	-12.2	1.07	3.7	-1.65
CN1CC(=O)N(c2cccnc2)CC12CCN(C(=O)c1cccnc1)C2 (stereo not given)	1.61	10.7	11	-7.78	-3.09	-53.9	14.5	2.71	6.25	10	-5.77
Cc1nc(C)n(CC2CCCN2CCCOc2ccc(F)cc2)n1 (stereo not given)	-4.9	-15.2	-12.2	-1.58	7.84	0	8.93	7.36	8.37	13.9	-6.25
CCC1(CO)CCCN(c2ncccc2C#N)C1 (stereo not given)	-4.07	-5.41	-0.35	5.12	-1.74	-3.81	-0.69	19.1	-1.59	0	-3.09
